# The list is not random: actives were taken first. Their share in the collection is about 14%.
# HCMV inh – human cytomegalovirus inhibition; HFF cells, HCMV-luciferase reporter, 72 h; active compounds read low; activity change, negative = inhibition, % at 57.5 µM; actives 4.5% (n = 410,000); AID 1259415; in the data active = activity change below about -60%; inconclusive = no clear call, values can overlap the other calls; inactive = above about -39%
#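 After 16 h attachment at 37C, HFF cells received test compound and HCMV-luciferase (1 PFU/cell); reporter luminescence read 72 h later, data normalized against buffer-only and known inhibitor Salinomycin.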
# Giardia FBPA inh – inhibitors of Giardia lamblia fructose-1,6-bisphosphate aldolase; Potency, µM (series often up to 59.6 µM), for inactives: top-dose activity, negative = inhibition, most hits filed as inhibitors; A8B2U2; actives 0.71% (n = 290,000); purified Giardia FBPA; also: potency is read from the fitted curve at half-maximal effect; nearly all actives have a fitted effect of over 55% in size
# Target sequence (A8B2U2 whole entry, looked up): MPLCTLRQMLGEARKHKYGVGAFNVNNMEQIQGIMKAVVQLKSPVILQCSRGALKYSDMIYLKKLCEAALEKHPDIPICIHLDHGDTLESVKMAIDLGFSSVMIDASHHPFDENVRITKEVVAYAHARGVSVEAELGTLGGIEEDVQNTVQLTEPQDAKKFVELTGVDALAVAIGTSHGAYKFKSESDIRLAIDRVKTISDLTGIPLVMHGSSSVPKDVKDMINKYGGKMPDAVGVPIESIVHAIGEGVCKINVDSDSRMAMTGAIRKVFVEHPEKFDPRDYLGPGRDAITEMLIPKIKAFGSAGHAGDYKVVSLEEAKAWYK
#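 Giardia FBPA (40 nM reagent) was preincubated 10 min at RT with compound (up to 57.5 uM final), then substrate plus GAPDH/TPI/NAD/arsenate coupling system with diaphorase/resazurin was added; resorufin fluorescence (525/598 nm) was read after 20 min.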
# Pf growth 48h – inhibits P. falciparum growth in the first generation, 48 h; P. falciparum luciferase growth in erythrocytes, 48 h; Potency, µM (highest dose often 28.7 µM), for inactives: top-dose activity change, negative = inhibition, usual class: inhibitors; actives 5.9% (n = 310,000); AID 504832; also: potency is read from the fitted curve at half-maximal effect
#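 In quantitative HTS format, infected erythrocytes bearing luciferase-reporter parasites were treated for a single generation at 37 C. Luminescence after adding detection reagent served as the growth measure.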
# Pf growth 96h – P. falciparum growth inhibition at 96 hours | actives 6.9% (n = 320,000) | P. falciparum luciferase reporter growth, 96 h | Potency, µM (doses to about 28.7 µM), for inactives: top-dose activity change, negative = inhibition, most hits filed as inhibitors | AID 504834; also: potency is read from the fitted curve at half-maximal effect
#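 P. falciparum expressing integrated firefly luciferase, in erythrocytes at 2% hematocrit, 0.05% parasitemia, incubated with compounds 96 h at 37 C, 5% CO2. Growth inhibition read as loss of luminescence; two-generation exposure targets delayed-death apicoplast inhibitors.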
# Sm TGR inh – inhibitors of Schistosoma mansoni thioredoxin glutathione reductase; Q962Y6; purified TGR, DTNB reduction, TNB absorbance 405 nm; AID 485364; Potency, µM (top dose mostly 114 µM), without a hit: top-dose activity change, negative = inhibition, most hits filed as inhibitors; actives 3% (n = 360,000); also: potency is read from the fitted curve at half-maximal effect; nearly all actives have a fitted effect of over 60% in size
#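 First, TGR (20 nM dispensed) and NADPH were mixed with compound. Second, a 15 min room-temperature incubation followed. Third, further NADPH and then DTNB were added to start the reaction. Finally, TNB absorbance was monitored kinetically.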
# * marks the source's active call; other numbers are inactive results; ? = inconclusive; nt = not tested or not shown; [ ] = remark or other dose. Unless noted, calls follow the shape of the dose curve; as a rule, active = well fitted curve in the direction sought with a large enough effect; inconclusive = small, poorly fitted or top-dose-only effect, or another doubt; inactive = no such curve, though single readings can be large; an effect the other way counts as inactive or inconclusive. % is scaled to controls: 0 for no effect and ±100 for the full control effect.
SMILES,HCMV inh,Giardia FBPA inh,Pf growth 48h,Pf growth 96h,Sm TGR inh
COc1ccc(N2CCN(c3ncnc4scc(-c5ccccc5)c34)CC2)cc1,-36,4%,9.3µM*,?,-6%
COc1ccc(CCN2C(=O)c3ccccc3C2c2nnnn2C(C)C)cc1OC (stereo unspecified),-32,nt,nt,nt,nt
CCOC(=O)c1c(NC(=O)c2cc3nc(-c4ccc(Br)cc4)cc(C(F)(F)F)n3n2)sc(C(C)=O)c1C,7,nt,nt,nt,-6%
Nc1nccc(/C=C/c2c(Cl)cccc2Cl)n1,-14,-5%,?,5%,21%
Cc1ccc(S(=O)(=O)N[C@H](C(=O)NCC2CCC(C(=O)O)CC2)C(C)C)cc1 (stereo partly specified),17,5%,9%,-3%,7%
OCCNCC12CC3CC(CC(C3)C1)C2,21,-4%,-1%,?,nt
CCC1=C(OC(=O)N(CC)CC)N2C(=O)OC(=NCC3CC3)[C@]2(Cc2ccccc2)[C@H]2C1=CC[C@H]1C(=O)N(C)C(=O)[C@H]12,5,0%,10µM*,9.3µM*,1%
Cc1ccc(C(=O)Nc2ccc(S(=O)(=O)NC3=NCCCCC3)cc2)c(C)c1,7,nt,39%,?,-1%
O=C(c1ccc(CS(=O)c2ccccc2Cl)o1)N1CCN(c2cccc(Cl)c2)CC1 (stereo unspecified),-93*,nt,nt,nt,5%
CCN1c2ccccc2-c2nc(SCC(=O)NCc3ccccc3)ncc2S1(=O)=O,-29,nt,nt,nt,5%
COCCCn1c(=O)c2sccc2n(Cc2ccccc2C)c1=O,-16,6%,?,?,-20%
CC(C)Oc1ccc(CC2CC(=O)NC2=O)cc1 (stereo unspecified),-8,5%,40%,10µM*,2%
CCOc1ccc(NC2=CC(=O)CC(c3ccco3)C2)cc1 (stereo unspecified),31,0%,?,19%,nt
CC(=O)C(Sc1nn(C)c(=S)s1)C(=O)Nc1ccccc1 (stereo unspecified),76,?,120%,?,25µM*
COc1ccc(CN2CCN(S(=O)(=O)c3ccc(NC(C)=O)cc3)CC2)cc1OC,?,-29%,?,10µM*,4%
O=C(NCC(c1ccco1)N1CCc2ccccc2C1)c1cccc([N+](=O)[O-])c1 (stereo unspecified),-23,nt,?,0%,40µM*
COc1cc(/C=C(\C#N)C(=O)Nc2nnc(C(F)(F)F)s2)ccc1OCc1ccc(C(F)(F)F)cc1C(F)(F)F,nt,1%,nt,nt,nt
O=S(=O)(CCc1ccncc1)C1Cc2cccc3cccc1c23 (stereo unspecified),31,-3%,4%,0%,35µM*
C=CCNc1nnnc2c1sc1nc(N3CCOCC3)c3c(c12)CCCC3,0,2%,?,?,-1%
COC(CNC(=O)CCc1c(C)nc2c(c(C)nn2-c2ccc(C)cc2)c1C)OC,-23,4%,2.6µM*,13%,16%
O=C(NCc1ccco1)c1cccc2c1C(=O)c1ccc(N3CCC(N4CCCCC4)CC3)cc1S2(=O)=O,-22,nt,nt,nt,nt
COc1cc(-c2nnc(SCCOc3cc(C)cc(C)c3)o2)cc(OC)c1OC,0,nt,nt,nt,35µM*
CCc1ccc(-c2nc(CN3CCCC(C(=O)NCCc4ccc(OC)c(OC)c4)C3)c(C)o2)cc1 (stereo unspecified),-92*,-1%,?,?,-15%
CC(C)(C)OC(=O)N1CCC(c2c(C(=O)NCCN3CCC(Cc4ccccc4)CC3)cnn2-c2ccc(F)cc2)CC1,-106*,nt,nt,nt,4%
CCOC(=O)C1(NC(=O)C2(N3C(=O)c4ccccc4C3=O)CCCC2)CCCC1,-13,nt,nt,nt,nt
SMILES,HCMV inh,Giardia FBPA inh,Pf growth 48h,Pf growth 96h,Sm TGR inh
Cc1nc(SCC(=O)N2c3ccccc3NC(=O)CC2C)c2c(C)c(C)sc2n1 (stereo unspecified),-27,nt,?,13µM*,0%
CCCCCCC(=O)Nc1ccc(Cl)cn1,-15,2%,59%,nt,6%
O=C1C2CCCN2C(=O)N1CCCCN1CCN(c2cccc(Cl)c2)CC1 (stereo unspecified),-17,-7%,-10%,13µM*,0%
COc1ccc(Cn2cnc3cnc(-c4cc(OC)c(OC)c(OC)c4)cc32)cc1OC,39,nt,nt,nt,nt
COc1ccc(Nc2nc(S(=O)(=O)c3ccc(C)cc3)c(Cl)s2)cc1,-94*,0%,19%,?,5%
Nc1nonc1NC(=O)CSc1nc2ccccc2s1,58,-17%,19%,10µM*,11%
Cc1ccc(/C=C/C(=O)N2CC(=O)Nc3ccccc32)o1,-13,?,0%,-7%,8.9µM*
Cc1nn(C(=O)CNS(=O)(=O)c2ccccc2)c(C)c1Sc1ccc(Cl)cc1,90,-26%,1%,18%,2%
Nc1nsc2ccccc12,-72*,-2%,?,-4%,-1%
COc1cccc(CN(CC(=O)NCc2ccco2)C(=O)CNS(=O)(=O)c2ccccc2)c1,-61*,6%,-11%,-3%,-21%
Cc1cc(C(=O)NC2CCCc3c2cnn3-c2ccc(C)c(C)c2)n(C)n1 (stereo unspecified),-99*,nt,?,?,-3%
CC(=O)c1c(C)n(-c2ccc(C)cc2)c2ccc(OC(=O)COc3ccccc3)cc12,?,nt,nt,nt,-3%
Cc1ccc(C)c(NC(=O)CN(C)C(=O)c2ccccc2Cc2ccccc2)c1,-18,nt,?,?,6%
S=C(c1ccc2c(c1)OCO2)N1CCN(c2cccc(Cl)c2)CC1,-34,nt,nt,nt,nt
COc1ccc(NC(=O)CSc2nc(-c3cccs3)cc(C(F)(F)F)n2)cc1Cl,?,nt,nt,nt,8%
CC(=O)c1ccc(S(=O)(=O)Nc2ccc(-c3cn4c(C)csc4n3)cc2)cc1,50,nt,nt,nt,7%
Cc1cc(C)c(NC(=O)/C=C\C(=O)O)c(Cl)c1,-14,15%,17%,15%,35µM*
O=C1C2ON(c3ccccc3)C(c3ccncc3)C2C(=O)N1c1ccc(N2CCOCC2)cc1 (stereo unspecified),-75*,3%,nt,12%,3%
Nc1ccc(-c2nc3ccc(-c4nc5ccccc5o4)cc3[nH]2)cc1,15,5%,9.3µM*,24%,1%
O=C(CSc1nnc(NC(=O)C2CC(=O)N(c3ccc(F)cc3)C2)s1)NC1CCCC1 (stereo unspecified),-6,nt,-4%,?,-6%
CC(=O)c1c(C)[nH]c(C(=O)NCc2ccc(Cl)cc2)c1C,5,nt,nt,nt,nt
CC[n+]1c(C)sc2cc(C)ccc21,-39,-10%,?,?,4%
COc1ccc(C(=O)Nc2ccc(NC(=O)c3cccs3)cc2)cc1Cl,-76*,3%,-9%,?,0%
COc1cccc(-c2cc(C(=O)Nc3c(C)n(C)n(-c4ccccc4)c3=O)no2)c1,-108*,3%,-5%,nt,-15%
Cn1c(SCC(=O)Nc2ccc3nc(SCC(=O)N4CCCC4)sc3c2)nnc1-c1ccccc1,31,-1%,9.3µM*,3.3µM*,-1%
CCCn1c2ccc(C)cc2c2n[nH]c(=S)nc21,11,28%,1%[0.00184 µM],5%,-26%

# Compound activity as filed in PubChem.
